Bioassay records deposited in PubChem by National Center for Advancing Translational Sciences (NCATS).
HCMV antiviral – inhibitors of human cytomegalovirus | HFF cells, HCMV-luciferase reporter, 72 h; stronger effect = lower value | activity change, negative = inhibition, % at 57.5 µM | 4.5% of 410,000 active | AID 1259415; in the data active means activity change below about -60%; inconclusive means no clear call, values can overlap the other calls; inactive means above about -39%
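After 16 h attachment at 37C, HFF cells received test compound and HCMV-luciferase (1 PFU/cell); reporter luminescence read 72 h later, data normalized against buffer-only and known inhibitor Salinomycin.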
Pf growth 48h – inhibits P. falciparum growth in the first generation, 48 h. P. falciparum luciferase growth in erythrocytes, 48 h. Potency, µM (titrated, usually from 28.7 µM), inactives show at the top dose activity change, negative = inhibition, usual class: inhibitors. 5.9% of 310,000 active. AID 504832; further: potency means the concentration at half of the fitted maximal effect
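Firefly luciferase activity from engineered P. falciparum reports growth; inhibitors lower the luminescent signal. Cultures contained 2% hematocrit erythrocytes at 0.1% final parasitemia.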
HCV inhibitor – blocks hepatitis C virus; Huh7.5.1 HCVcc-Cre infection, luciferase reporter, 44 h; Potency, µM (highest dose often 41.8 µM), inactives show at the highest dose activity change, negative = inhibition, most hits filed as inhibitors; 3.4% of 340,000 active; AID 651820; further: potency means the concentration at half of the fitted maximal effect
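Cells (1,000/well) were plated 4 h before compound, then infected with HCVcc-Cre virus (~0.5 moi). After 44 h further culture, infection was read as luciferase luminescence following a 15 min substrate incubation at room temperature.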
Pf growth 96h – P. falciparum growth inhibition at 96 hours; P. falciparum luciferase reporter growth, 96 h; Potency, µM (series often up to 28.7 µM), for the others: at the highest dose activity change, negative = inhibition, most hits filed as inhibitors; 6.9% of 320,000 active; AID 504834; further: potency means the concentration at half of the fitted maximal effect
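Compounds incubated with erythrocytes infected by luciferase-expressing P. falciparum (2% hematocrit, 0.05% parasitemia final) for 96 hours, 37 C in 5% CO2. Growth inhibition scored as decreased luciferase luminescence.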
Active calls of the source: *; ? = inconclusive; · = no result given; [ ] = remark or other dose. An excerpt weighted towards active compounds, which were near 13% of everything screened. Unless noted, the call rests on the fitted dose curve; in most records, active means well fitted inhibition curve with a large enough effect; inconclusive means small, poorly fitted or top-dose-only effect, or another doubt; inactive means no such curve, though single readings can be large or run the other way. On the % scale 0 is the no-effect control and ±100 the full control effect.

SMILES	HCMV antiviral	Pf growth 48h	HCV inhibitor	Pf growth 96h
O=c1c2cc(F)ccc2sn1-c1ccc(F)cc1	·	4.15µM*	?	8.4%
Cc1ccc([N+](=O)[O-])cc1N	39.0	18.4%	4.4%	51.0%
CN(C)CCN(C(=O)c1ccc2ccccc2c1)c1nc2ccc(Br)cc2s1	0.0	-9.8%	8.8%	?
O=[N+]([O-])c1ccc(Cl)cc1C=NNc1ccccn1	43.3	·	?	·
Cc1[nH]ccc2cc3nc4ccccc4c3cc12	-72.4*	·	·	·
CCOC(=O)c1c(C)c(-c2ccccc2)n(CC(=O)NCc2cccc(OC)c2)c1C	-5.7	·	·	·
COCCCNC(=O)c1sc2nc(C)c(C(=O)Nc3ccc(Cl)cc3)c(-c3ccc(Br)cc3)c2c1N	-76.5*	·	·	·
COc1ccccc1CN(CC(=O)NCc1ccc2c(c1)OCO2)C(=O)c1ccc2c(c1)OCCO2	-25.5	-23.2%	12.0%	9.28µM*
COc1ccc(C(=O)NCCn2ccc3ccccc32)cc1	-24.9	?	-4.4%	-0.5%
Cc1cccc(CNC(=O)C2CCN(S(=O)(=O)c3cccc4nonc34)CC2)c1	3.2	·	·	·
COc1cccc(CNC(=O)[C@H]2CCCN2C(=O)[C@H]2CCCN2C(=O)c2ccc(OC(F)(F)F)cc2)c1	-3.2	·	·	·
Cn1c(=O)c2cc(S(=O)(=O)Nc3cccc(F)c3)ccc2n(C)c1=O	-27.4	·	?	14.7µM*
Cc1ccc(S(=O)(=O)Nc2ccc(-c3nc4cc(NS(=O)(=O)c5ccc(C)cc5)ccc4o3)cc2)cc1	·	·	·	4.15µM*
O=C(/C=C/c1ccccc1)OCCCN=C1NS(=O)(=O)c2ccccc21	-10.6	-3.6%	-2.4%	5.22µM*
COc1ccc(NS(=O)(=O)c2cccc(C(=O)NNC(=O)NCCCl)c2)cc1	-64.9*	10.8%	-0.6%	?
CCc1cccc(-n2nnc(-c3nsc(NC(=O)c4cccs4)n3)c2C)c1	129.1	·	·	·
CCOC(=O)Cn1c(=O)oc2cc(S(=O)(=O)N3CCc4ccccc43)ccc21	?	·	2.8%	13.1µM*
CNC(=O)C1CCC(Cn2c(=O)c3sccc3n(CC(=O)N3CCC(C)CC3)c2=O)CC1 (configuration not stated)	-3.7	·	·	·
COc1cccc(CNc2ncnc3onc(C)c23)c1	-30.7	·	·	·
O=S(=O)(Nc1cccc(C(F)(F)F)c1)c1cnc[nH]1	-3.4	11.7%	8.0%	10.4µM*
COc1ccc(Cc2c(-c3ccc(OC)c(OC)c3)nc3c(C)cc(Br)cn23)c(C)c1	-61.2*	·	·	·
COC(=O)c1ccccc1NC(=O)c1cc([N+](=O)[O-])nn1Cc1ccccc1	-5.4	-3.9%	7.4%	0.657µM*
COCCC(=O)N1CCC(Oc2ccc(C(=O)NCCCC3CCCC3)cc2)CC1	14.4	-16.7%	?	11.7µM*
Cc1cccc(C(=O)NCC(=O)OCc2cc(=O)n3nc(CC(C)C)sc3n2)c1	12.1	·	·	·
O=C(Nc1ccc(Br)cc1)C1C2C=CC3(O2)C1C(=O)N(CCN1CCOCC1)C3C(=O)NC1CCCCC1 (configuration not stated)	37.8	0.6%	-10.4%	10.4µM*
SMILES	HCMV antiviral	Pf growth 48h	HCV inhibitor	Pf growth 96h
Cc1cc(/C=C(\C#N)C(=O)Nc2ccc(F)cc2)c(C)n1-c1ccc(N2CCOCC2)c([N+](=O)[O-])c1	-78.9*	7.38µM*	?	·
Cn1c(=O)c2c(SCC(=O)NCc3ccc(F)cc3)nc(-c3ccccc3Cl)nc2n(C)c1=O	-0.8	·	·	·
Cc1ccc(-c2c[nH]c(=S)n2-c2ccccc2F)cc1	-64.5*	0.0%	10.4%	-18.1%
Cc1sc(NC(=O)c2ccco2)c(CN2CCN(Cc3ccccc3)CC2)c1C	4.5	9.28µM*	?	?
COc1ccc(-c2cc(C(=O)N3CCN(c4ccccn4)CC3)c3ccccc3n2)cc1	58.0	69.9%	?	·
CCc1cccc(C)c1NC(=O)Cn1c(=O)n(-c2ccc(C)cc2)c(=O)c2c1cnn2C	13.5	·	·	·
CCN1CCN(c2cc(C)c3cc(NC(=O)/C=C/c4ccc(OCCC(C)C)cc4)ccc3n2)CC1	-78.6*	·	·	·
COc1cccc(-c2sc3ccc(OC)cc3c2-c2ccc(OC)cc2F)c1	1.0	?	-6.6%	?
S=C(NCc1cccs1)Nc1ccccc1Cl	-33.1	7.3%	11.9%	-16.2%
O=C(Cn1c(=O)c2cccn2c2cccnc21)NCc1ccccc1F	24.0	·	·	·
CC(C)OC(=O)c1c(NC(=O)C2CC=CCC2C(=O)O)sc2c1CCCCC2 (configuration not stated)	6.7	-2.9%	·	9.28µM*
Cc1cc(-c2ccccc2)n(-c2cc(N/N=C/c3ccccc3O)ncn2)n1	-96.2*	13.1µM*	?	-10.7%
CC(C)CNc1nc(Br)cnc1N	38.9	·	·	·
Cc1cc(C)n(C(C)CC(=O)NCc2ccccc2C)n1 (configuration not stated)	7.8	·	·	·
COc1cc(OC)cc(OCC(O)Cn2cnc3cc(C)c(C)cc32)c1 (configuration not stated)	17.8	·	?	10.4µM*
COc1ccc(Cc2c(-c3ccc(C)cc3)nc3c(C)cc(Br)cn23)c(C)c1	35.5	·	·	·
Cc1cccc(C(=O)N2CCC(Cc3ccccc3)CC2)c1[N+](=O)[O-]	39.7	-0.7%	?	0.928µM*
O=C(CSc1ncccn1)NCc1ccc2c(c1)OCO2	58.3	33.8%	14.8%	?
Cc1ccc2cccc(NC(=O)c3ccc(-c4cccc(Cl)c4Cl)o3)c2n1	-2.5	·	·	·
Cc1ccc(C)c(N2CCN(C(=O)CS(=O)(=O)c3cccc4nsnc34)CC2)c1	-25.2	·	·	·
CCCCNC(=O)CSc1nnc(-c2cccc(S(=O)(=O)N3CCOCC3)c2)o1	11.1	13.1µM*	3.6%	?
CCC(C)S(=O)(=O)c1oc(-c2cccs2)nc1S(=O)(=O)c1ccccc1 (configuration not stated)	-102.1*	·	·	·
CN1CCN(c2ccc(Cl)cc2NC(=O)c2ccc([N+](=O)[O-])cc2)CC1	-5.8	?	-8.3%	?
O=C(c1cc(-c2cccs2)on1)N1CCN(C(c2ccccc2)c2ccccc2)CC1	?	6.57µM*	2.82µM*	40.3%
O=S(=O)(c1ccc(Cl)cc1)N1CCC2(CC1)OCCN2S(=O)(=O)c1cccs1	·	13.1µM*	-0.8%	?
